Measured values from PubChem BioAssay AID488893 (Broad Institute, 2010).
Potency and affinity values are given separately. Activity calls are given as the source filed them.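 Rule for the calls: active = falling signal whose fitted half-maximal dose is at most ten times the top valid tested dose; inconclusive = flat curve with 30 to 70% inhibition, or poor fit; inactive = the rest, including changes in the wrong direction.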

Assay: single-agent antifungal toxicity in C. albicans – CaCi-2 strain, Alamar Blue, dry powder, set 2, counter-screen for antifungal drug resistance project, dose response (AID 488893)

Row | Compound | outcome
1 | COc1ccnc(N2CCN(C(=O)c3ccc(Cl)cc3)CC2)c1 | inactive
2 | O=C(C1CCC1)N1CCN(c2ccnc3cc(Cl)ccc23)CC1 | inactive
3 | O=C(c1ccc(Cl)cc1)N1CCN(c2ccnc3ccccc23)CC1 | inactive
4 | N#Cc1ccc(N2CCN(C(=O)c3ccc(Cl)cc3)CC2)nc1 | inactive
5 | O=C(c1ccc(Cl)cc1)N1CCN(c2ncnc3ccccc23)CC1 | inactive
6 | CC1CN(c2ccnc3cc(Cl)ccc23)CCN1C(=O)c1ccc(Cl)cc1 (stereo unspecified) | inactive
7 | O=C(c1ccc(Cl)cc1)N1CCCN(c2ccnc3cc(Cl)ccc23)CC1 | inactive
8 | CCCC(=O)N1CCN(c2ccnc3cc(Cl)ccc23)CC1 | inactive
9 | O=C(c1ccc(Cl)cc1)N1CCN(c2ccnc3ccc(Cl)cc23)CC1 | inactive
10 | O=C(c1ccc(Cl)cc1)N1CCN(c2ccnc3cc(Cl)ccc23)CC1 | inactive
11 | O=C(O)Cn1nc(-c2ccccc2)c2ccccc21 | inactive
12 | O=C(C1CCCC1)N1CCN(c2ccnc3cc(Cl)ccc23)CC1 | inactive
13 | O=C(c1ccc(Cl)cc1)N1CCNCC1 | inactive
14 | O=C(c1ccc(Cl)cc1)N1CCN(c2ncnc3nc[nH]c23)CC1 | inactive
15 | O=C(c1ccc(Cl)cc1)C1CCN(c2ccnc3cc(Cl)ccc23)CC1 | inactive
16 | CC(C)C(=O)N1CCN(c2ccnc3cc(Cl)ccc23)CC1 | inactive

Row | Compound | outcome
17 | O=C(Nc1ccc(Cl)cc1)N1CCN(c2ccnc3cc(Cl)ccc23)CC1 | inactive
18 | O=C(C1CCCCC1)N1CCN(c2ccnc3cc(Cl)ccc23)CC1 | inactive
19 | O=C(c1ccc(Cl)cc1)N1CCN(c2ccccn2)CC1 | inactive
20 | O=C(c1cccc(Cl)c1)N1CCN(c2ccnc3cc(Cl)ccc23)CC1 | inactive
21 | O=C(c1ccccc1Cl)N1CCN(c2ccnc3cc(Cl)ccc23)CC1 | inactive
22 | Cc1cc(N2CCN(C(=O)c3ccc(Cl)cc3)CC2)c2ccc(F)cc2n1 | inactive
23 | Clc1ccc2c(N3CCNCC3)ccnc2c1 | inactive
24 | COc1cccc2c(N3CCN(C(=O)c4ccc(Cl)cc4)CC3)cc(C)nc12 | inactive
25 | O=C(c1ccc(Cl)cn1)N1CCN(c2ccnc3cc(Cl)ccc23)CC1 | inactive
26 | COc1ccc2c(N3CCN(C(=O)c4ccc(Cl)cc4)CC3)ccnc2c1 | inactive
27 | CC(C)CC(=O)N1CCN(c2ccnc3cc(Cl)ccc23)CC1 | inactive
28 | Cc1cc(N2CCN(C(=O)c3ccc(Cl)cc3)CC2)c2ccccc2n1 | inactive
29 | O=C(c1ccc(Cl)nc1)N1CCN(c2ccnc3cc(Cl)ccc23)CC1 | inactive
30 | O=C(c1ccc(Cl)cc1)N1CCN(c2cccnc2)CC1 | inactive
31 | O=C(c1ccc(Cl)cc1)N1CCN(c2ccncc2)CC1 | inactive
